The record followed here is ChEMBL document CHEMBL1961873, “Compounds: GSK PKIS; Assays: Nanosyn kinase panel” (2012).

Structures are written as SMILES.

Test [1] has as its target Tyrosine-protein kinase SYK (Homo sapiens) (UniProt P43405). As to conditions: at 1 µM.
In test [2] the target is T1, Tyrosine-protein kinase Tec (Homo sapiens) (UniProt P42680).
T1 sequence (whole entry): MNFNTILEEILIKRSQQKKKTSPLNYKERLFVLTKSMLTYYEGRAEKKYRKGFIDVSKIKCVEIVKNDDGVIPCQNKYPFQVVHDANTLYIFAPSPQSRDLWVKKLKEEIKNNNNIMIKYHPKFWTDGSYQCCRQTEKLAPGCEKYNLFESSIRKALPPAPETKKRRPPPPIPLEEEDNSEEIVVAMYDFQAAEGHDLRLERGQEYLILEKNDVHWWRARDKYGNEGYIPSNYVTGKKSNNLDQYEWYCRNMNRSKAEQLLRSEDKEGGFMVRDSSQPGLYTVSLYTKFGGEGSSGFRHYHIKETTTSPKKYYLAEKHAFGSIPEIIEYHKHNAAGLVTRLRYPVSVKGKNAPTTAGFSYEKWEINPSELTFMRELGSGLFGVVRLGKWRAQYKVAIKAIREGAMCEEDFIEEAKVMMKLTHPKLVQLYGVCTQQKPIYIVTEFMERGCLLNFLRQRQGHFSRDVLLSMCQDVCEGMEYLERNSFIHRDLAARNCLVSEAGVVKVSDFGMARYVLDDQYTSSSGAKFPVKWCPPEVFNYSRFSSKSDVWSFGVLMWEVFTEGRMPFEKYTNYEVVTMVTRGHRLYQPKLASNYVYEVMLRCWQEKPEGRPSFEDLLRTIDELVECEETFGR
As to conditions: at 0.1 µM.

Test [3] addresses T1, Tyrosine-protein kinase Tec (Homo sapiens). The settings on record: at 1 µM.
For test [4], the target named is Angiopoietin-1 receptor (Homo sapiens) (UniProt Q02763). As to conditions: at 0.1 µM.
Sequence of Angiopoietin-1 receptor (Homo sapiens) (Q02763 whole entry): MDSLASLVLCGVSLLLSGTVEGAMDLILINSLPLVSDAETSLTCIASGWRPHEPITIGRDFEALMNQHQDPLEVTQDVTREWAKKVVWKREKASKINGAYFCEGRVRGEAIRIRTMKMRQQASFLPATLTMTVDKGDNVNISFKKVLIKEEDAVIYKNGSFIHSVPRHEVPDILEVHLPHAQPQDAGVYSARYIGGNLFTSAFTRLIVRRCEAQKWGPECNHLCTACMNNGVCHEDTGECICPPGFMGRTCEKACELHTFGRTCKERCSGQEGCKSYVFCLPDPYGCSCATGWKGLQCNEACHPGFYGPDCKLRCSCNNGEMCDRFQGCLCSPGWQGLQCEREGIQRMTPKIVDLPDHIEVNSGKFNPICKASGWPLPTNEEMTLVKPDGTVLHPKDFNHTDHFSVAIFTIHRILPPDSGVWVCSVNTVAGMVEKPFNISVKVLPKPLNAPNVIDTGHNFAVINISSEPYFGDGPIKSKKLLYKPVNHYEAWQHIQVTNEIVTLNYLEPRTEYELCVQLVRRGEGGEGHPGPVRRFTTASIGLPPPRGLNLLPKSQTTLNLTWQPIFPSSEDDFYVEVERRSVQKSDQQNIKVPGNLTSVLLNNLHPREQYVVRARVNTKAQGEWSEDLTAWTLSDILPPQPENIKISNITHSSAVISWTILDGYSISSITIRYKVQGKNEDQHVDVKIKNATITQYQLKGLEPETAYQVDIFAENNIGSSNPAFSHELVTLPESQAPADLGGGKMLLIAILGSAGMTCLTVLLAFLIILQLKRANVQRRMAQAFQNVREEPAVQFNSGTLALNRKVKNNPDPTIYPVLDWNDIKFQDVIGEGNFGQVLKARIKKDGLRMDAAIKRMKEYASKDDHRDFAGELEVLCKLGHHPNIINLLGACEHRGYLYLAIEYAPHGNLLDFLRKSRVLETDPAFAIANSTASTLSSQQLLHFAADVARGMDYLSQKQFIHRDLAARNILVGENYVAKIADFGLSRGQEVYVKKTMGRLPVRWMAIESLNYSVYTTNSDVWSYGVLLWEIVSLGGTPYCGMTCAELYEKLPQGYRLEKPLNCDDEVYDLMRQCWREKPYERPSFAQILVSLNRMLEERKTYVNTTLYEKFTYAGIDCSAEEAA
Test [5] shares this target. The settings on record: at 1 µM.
Test [6] concerns the target T2, Non-receptor tyrosine-protein kinase TNK1 (Homo sapiens) (UniProt Q13470).
T2 sequence (whole entry): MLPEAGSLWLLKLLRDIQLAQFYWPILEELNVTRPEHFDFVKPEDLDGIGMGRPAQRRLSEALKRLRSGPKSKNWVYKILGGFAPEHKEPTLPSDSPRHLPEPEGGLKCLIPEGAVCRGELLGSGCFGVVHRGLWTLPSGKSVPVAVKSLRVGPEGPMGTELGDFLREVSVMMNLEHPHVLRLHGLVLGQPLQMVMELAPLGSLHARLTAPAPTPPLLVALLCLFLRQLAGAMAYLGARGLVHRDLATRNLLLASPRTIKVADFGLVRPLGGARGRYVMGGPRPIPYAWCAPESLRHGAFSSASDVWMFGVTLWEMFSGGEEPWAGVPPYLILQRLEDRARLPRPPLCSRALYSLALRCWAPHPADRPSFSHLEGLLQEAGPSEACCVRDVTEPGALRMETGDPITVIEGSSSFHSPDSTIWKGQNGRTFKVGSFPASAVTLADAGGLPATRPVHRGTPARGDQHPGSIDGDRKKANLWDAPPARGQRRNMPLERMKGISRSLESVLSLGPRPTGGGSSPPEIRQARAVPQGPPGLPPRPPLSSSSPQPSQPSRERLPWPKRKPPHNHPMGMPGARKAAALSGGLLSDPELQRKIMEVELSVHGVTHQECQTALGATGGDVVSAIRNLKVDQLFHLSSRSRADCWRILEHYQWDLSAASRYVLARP
The settings on record: at 0.1 µM.

In test [7] the target is T2, Non-receptor tyrosine-protein kinase TNK1 (Homo sapiens). The settings on record: at 1 µM.
For test [8], the target named is Activated CDC42 kinase 1 (Homo sapiens) (UniProt Q07912). As to conditions: at 0.1 µM.
Sequence of Activated CDC42 kinase 1 (Homo sapiens) (Q07912 whole entry, looked up): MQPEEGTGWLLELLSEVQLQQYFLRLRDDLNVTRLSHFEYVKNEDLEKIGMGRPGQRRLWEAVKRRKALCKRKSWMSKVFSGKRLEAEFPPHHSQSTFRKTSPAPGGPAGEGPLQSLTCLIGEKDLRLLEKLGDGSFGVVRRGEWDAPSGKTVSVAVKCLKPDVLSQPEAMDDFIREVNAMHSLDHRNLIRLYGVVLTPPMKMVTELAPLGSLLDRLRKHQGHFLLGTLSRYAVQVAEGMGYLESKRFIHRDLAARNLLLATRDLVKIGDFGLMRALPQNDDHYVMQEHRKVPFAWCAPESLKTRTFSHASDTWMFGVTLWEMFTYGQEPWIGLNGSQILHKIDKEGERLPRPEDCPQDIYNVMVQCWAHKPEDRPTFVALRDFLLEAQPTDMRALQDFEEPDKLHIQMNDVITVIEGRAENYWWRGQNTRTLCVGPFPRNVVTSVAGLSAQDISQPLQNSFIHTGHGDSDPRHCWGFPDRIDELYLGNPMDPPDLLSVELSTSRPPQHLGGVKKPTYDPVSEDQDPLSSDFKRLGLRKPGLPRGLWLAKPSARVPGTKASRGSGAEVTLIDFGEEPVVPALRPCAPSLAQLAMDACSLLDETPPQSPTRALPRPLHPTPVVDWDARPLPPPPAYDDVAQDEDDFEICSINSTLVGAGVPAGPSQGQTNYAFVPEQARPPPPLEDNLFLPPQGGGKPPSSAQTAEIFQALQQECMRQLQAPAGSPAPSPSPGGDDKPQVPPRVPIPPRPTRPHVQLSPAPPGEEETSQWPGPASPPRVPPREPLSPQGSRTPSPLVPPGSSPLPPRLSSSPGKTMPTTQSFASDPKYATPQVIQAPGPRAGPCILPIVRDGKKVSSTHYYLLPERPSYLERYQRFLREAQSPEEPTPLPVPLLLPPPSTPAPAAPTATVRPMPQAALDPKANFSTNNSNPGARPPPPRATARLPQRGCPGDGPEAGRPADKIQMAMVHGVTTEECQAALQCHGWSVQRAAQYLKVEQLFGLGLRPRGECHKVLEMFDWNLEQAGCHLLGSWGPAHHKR
Test [9] has the same target. The settings on record: at 1 µM.
The target of test [10] is High affinity nerve growth factor receptor (Homo sapiens) (UniProt P04629). The settings on record: at 0.1 µM.
Sequence of High affinity nerve growth factor receptor (Homo sapiens) (P04629 33-796 limits assumed): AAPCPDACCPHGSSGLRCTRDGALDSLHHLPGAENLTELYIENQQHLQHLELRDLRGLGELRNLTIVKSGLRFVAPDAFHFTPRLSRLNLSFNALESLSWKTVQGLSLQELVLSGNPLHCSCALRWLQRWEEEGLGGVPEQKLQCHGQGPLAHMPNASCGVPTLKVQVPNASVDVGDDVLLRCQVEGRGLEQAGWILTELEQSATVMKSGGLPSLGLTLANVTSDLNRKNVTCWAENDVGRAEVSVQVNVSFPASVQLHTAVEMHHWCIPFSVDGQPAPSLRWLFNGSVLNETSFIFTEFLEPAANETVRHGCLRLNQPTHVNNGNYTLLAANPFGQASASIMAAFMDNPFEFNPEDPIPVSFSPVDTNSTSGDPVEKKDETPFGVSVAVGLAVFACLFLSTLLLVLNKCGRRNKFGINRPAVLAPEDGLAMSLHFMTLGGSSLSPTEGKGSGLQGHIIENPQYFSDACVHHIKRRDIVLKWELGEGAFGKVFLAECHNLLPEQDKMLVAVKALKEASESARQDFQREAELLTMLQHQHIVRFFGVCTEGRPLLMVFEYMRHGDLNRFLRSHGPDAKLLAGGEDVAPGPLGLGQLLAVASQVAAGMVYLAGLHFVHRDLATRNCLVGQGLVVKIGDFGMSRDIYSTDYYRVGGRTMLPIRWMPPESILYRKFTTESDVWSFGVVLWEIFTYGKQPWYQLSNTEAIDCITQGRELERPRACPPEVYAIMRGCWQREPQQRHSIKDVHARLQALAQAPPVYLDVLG
The target is the same in test [11]. The settings on record: at 1 µM.
Test [12] concerns the target BDNF/NT-3 growth factors receptor (Homo sapiens) (UniProt Q16620). As to conditions: at 0.1 µM.
Test [13] shares this target. The settings on record: at 1 µM.
In test [14] the target is NT-3 growth factor receptor (Homo sapiens) (UniProt Q16288). As to conditions: at 0.1 µM.
For test [15] the target is unchanged. As to conditions: at 1 µM.
Test [16] addresses T3, Tyrosine-protein kinase TXK (Homo sapiens) (UniProt P42681).
T3 sequence (whole entry): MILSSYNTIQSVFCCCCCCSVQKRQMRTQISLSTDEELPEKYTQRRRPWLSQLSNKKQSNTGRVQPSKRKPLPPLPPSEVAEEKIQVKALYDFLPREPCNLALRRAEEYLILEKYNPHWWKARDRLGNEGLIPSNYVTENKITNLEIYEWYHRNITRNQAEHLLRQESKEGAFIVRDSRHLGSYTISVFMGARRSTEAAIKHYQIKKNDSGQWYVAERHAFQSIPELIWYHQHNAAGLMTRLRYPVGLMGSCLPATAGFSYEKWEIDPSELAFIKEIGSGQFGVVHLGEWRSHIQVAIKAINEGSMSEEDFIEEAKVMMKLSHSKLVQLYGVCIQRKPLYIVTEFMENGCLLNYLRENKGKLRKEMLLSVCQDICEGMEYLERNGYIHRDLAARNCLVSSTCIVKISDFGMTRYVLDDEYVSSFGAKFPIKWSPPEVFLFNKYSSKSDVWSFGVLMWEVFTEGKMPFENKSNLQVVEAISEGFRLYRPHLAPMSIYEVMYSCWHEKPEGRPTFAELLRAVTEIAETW
As to conditions: at 0.1 µM.

In test [17] the target is T3, Tyrosine-protein kinase TXK (Homo sapiens). As to conditions: at 1 µM.
Test [18] has as its target Non-receptor tyrosine-protein kinase TYK2 (Homo sapiens) (UniProt P29597). As to conditions: at 0.1 µM.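 Also: each value is a mean of the inhibition readings.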
In test [19] the target is T4, Dual specificity protein kinase TTK (Homo sapiens) (UniProt P33981).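 Also: reported figures are mean TTK inhibition at 1 µM.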
T4 sequence (whole entry): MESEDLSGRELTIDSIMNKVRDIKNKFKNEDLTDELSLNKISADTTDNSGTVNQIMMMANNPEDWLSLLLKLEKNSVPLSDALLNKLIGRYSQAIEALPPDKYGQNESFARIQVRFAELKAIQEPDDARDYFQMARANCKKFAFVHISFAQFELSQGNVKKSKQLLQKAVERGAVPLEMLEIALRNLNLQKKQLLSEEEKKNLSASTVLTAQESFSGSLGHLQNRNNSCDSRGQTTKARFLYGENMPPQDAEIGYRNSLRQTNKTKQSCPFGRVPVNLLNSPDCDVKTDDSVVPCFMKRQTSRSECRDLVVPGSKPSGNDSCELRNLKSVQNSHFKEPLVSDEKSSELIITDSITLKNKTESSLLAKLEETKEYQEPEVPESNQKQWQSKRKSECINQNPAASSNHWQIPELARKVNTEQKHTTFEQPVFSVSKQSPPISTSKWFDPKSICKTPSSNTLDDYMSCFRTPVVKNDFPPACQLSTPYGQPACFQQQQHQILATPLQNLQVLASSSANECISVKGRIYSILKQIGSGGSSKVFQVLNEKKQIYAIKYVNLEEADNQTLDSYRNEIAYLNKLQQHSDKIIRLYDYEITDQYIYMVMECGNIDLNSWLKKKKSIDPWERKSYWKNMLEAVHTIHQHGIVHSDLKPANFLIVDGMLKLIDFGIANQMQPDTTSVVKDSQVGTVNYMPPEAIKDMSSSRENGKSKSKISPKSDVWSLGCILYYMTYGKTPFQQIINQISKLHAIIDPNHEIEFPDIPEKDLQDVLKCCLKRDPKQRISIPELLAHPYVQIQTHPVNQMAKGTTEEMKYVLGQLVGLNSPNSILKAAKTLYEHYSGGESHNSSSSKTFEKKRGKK
As to conditions: at 1 µM.

Test [20] has as its target T5, Aurora kinase A (Homo sapiens) (UniProt O14965).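 Also: each reported value is a mean percent inhibition of Aurora-A.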
T5 sequence (whole entry): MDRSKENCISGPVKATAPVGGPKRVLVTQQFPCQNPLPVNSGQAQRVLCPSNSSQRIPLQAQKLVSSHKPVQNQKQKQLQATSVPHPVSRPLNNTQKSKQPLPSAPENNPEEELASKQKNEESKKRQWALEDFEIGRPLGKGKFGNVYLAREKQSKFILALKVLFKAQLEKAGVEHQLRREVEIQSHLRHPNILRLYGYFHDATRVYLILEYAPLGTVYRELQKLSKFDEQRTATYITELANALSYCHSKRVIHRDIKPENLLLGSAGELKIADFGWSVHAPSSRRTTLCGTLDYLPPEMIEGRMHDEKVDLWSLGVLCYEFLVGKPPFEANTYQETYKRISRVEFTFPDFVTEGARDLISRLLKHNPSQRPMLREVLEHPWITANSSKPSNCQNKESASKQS
The settings on record: at 0.1 µM.

Sequence of BDNF/NT-3 growth factors receptor (Homo sapiens) (Q16620 32-822 limits assumed): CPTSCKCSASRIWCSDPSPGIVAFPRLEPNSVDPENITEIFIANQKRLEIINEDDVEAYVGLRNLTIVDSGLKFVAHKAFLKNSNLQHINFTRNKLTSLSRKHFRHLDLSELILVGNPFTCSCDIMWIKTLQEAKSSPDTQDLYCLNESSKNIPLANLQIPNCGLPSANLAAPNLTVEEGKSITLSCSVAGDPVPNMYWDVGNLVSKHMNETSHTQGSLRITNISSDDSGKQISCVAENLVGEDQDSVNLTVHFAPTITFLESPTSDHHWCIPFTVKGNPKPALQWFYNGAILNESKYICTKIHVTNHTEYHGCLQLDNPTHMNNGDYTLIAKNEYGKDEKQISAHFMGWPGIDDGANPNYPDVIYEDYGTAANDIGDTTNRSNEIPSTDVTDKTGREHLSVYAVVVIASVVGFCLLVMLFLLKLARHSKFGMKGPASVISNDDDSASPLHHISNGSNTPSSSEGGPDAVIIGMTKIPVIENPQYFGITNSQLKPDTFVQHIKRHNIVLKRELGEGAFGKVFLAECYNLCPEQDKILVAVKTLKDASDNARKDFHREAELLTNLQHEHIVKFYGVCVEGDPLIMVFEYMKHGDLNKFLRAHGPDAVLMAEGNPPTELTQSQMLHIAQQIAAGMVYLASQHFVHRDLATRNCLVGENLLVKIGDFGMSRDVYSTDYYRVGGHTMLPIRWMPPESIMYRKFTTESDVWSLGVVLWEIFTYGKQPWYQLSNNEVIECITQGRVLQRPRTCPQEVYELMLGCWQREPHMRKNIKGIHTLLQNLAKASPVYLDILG
Sequence of Non-receptor tyrosine-protein kinase TYK2 (Homo sapiens) (P29597 whole entry): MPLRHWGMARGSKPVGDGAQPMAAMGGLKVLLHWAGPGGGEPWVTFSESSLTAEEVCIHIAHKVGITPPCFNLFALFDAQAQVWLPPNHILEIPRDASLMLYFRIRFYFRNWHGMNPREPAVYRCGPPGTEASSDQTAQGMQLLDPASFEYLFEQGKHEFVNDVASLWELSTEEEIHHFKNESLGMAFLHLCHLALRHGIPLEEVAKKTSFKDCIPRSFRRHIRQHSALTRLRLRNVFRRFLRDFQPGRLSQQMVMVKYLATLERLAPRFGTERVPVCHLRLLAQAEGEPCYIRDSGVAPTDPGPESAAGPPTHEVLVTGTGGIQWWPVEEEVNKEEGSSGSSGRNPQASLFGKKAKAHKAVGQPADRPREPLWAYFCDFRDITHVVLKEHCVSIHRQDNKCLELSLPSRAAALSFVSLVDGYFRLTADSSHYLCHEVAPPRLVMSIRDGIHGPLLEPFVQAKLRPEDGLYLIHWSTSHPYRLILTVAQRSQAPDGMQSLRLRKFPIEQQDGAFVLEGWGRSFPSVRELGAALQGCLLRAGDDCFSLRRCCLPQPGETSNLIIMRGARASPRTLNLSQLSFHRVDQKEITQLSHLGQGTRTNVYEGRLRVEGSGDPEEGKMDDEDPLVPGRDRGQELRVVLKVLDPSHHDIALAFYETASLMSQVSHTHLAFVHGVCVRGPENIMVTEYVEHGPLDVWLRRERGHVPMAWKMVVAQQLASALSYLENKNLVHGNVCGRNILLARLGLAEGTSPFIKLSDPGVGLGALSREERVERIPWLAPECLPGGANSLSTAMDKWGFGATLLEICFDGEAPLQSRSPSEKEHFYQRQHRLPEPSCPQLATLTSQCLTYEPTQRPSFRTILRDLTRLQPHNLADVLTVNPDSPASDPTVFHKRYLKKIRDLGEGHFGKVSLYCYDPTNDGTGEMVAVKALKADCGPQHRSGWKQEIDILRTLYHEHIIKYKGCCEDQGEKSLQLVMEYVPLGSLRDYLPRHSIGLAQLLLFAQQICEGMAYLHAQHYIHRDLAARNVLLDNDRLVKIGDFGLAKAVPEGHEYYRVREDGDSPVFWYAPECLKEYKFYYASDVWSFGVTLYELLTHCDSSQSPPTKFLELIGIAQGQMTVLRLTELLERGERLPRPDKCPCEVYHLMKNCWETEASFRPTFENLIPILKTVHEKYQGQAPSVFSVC

For the molecule `O=C1NC(=O)C(c2ccccc2Cl)=C1Nc1cccc(O)c1`, the inhibition is -0.68% in [1]; 3.78% in test [2]; 4.55% in [3]; 1.47% in [4]; 5.97% in [5]; 3.82% in test [6]. Besides, the inhibition in test [7] came out at 2.57%; in [8] it was 1.29%; in test [9] it was 3.26%; in test [10], 4.19%; in [11], 0.59%; in test [12], 1.19%. Moreover, the inhibition was 1.88% in [13]; 0.46% in [14]; 4.4% in test [15]; 3.39% in test [16]; 4.53% in test [17]; -5.26% in test [18]. In addition, the inhibition in test [19] is -9.72%; in test [20], 3.17%.

As for `CCn1c(-c2nonc2N)nc2c(N3CCCC3)nccc21`, the inhibition in test [1] is 2.9%; in test [2], -1.85%; in [3], -3.76%; in test [4], 0.7%; in test [5], 0.05%; in [6] it was -3.68%. For the same molecule, the inhibition in test [7] was -3.3%; in [8] it was -0.78%; in test [9] it was -0.6%; in [10], 1.23%; in test [11], 0.75%; in [12], -0.07%. The inhibition in test [13] was 0.49%; in test [14] it was -0.45%; in test [15] it was -0.34%; in test [16] it was -0.75%; in [17], -2.21%; in test [18] it was 2.25%. Also, the inhibition in [19] was -1.76%; in test [20] it was -1.86%.

On to `COc1cc(C)c(NC(=O)CN(C)C)cc1Nc1nc(Nc2cccc(F)c2C(N)=O)c2cc[nH]c2n1`, for which the inhibition in [1] worked out at 0.44%; in [2] it was 1.93%; in test [3], 3.64%; in [4], 0.55%; in test [5], 0.17%; in test [6] it was 30.8%. In addition, the inhibition in [7] was determined as 73.4%; in [8], 1.18%; in test [9] it was 14%; in test [10], 2.31%; in test [11] it was 13%; in [12] it was 2.25%. Further, the inhibition in test [13] is 1.27%; in test [14], 2.83%; in test [15], 4.14%; in test [16] it was 0.4%; in [17], -0.74%; in test [18] it was 1%. For the same molecule, the inhibition was found to be 53.5% in test [19] and 2.06% in [20].

Take `Cc1ccc(C(=O)NC2CCCCC2)cc1-c1ccc(C(=O)NCC2CC2)cc1`: the inhibition is 0.52% in test [1]; 4.18% in test [2]; 5.66% in test [3]; 1.79% in [4]; 4.17% in [5]; 0.56% in [6]. Moreover, the inhibition in [7] is -2.52%; in [8], 2.3%; in test [9], 4.5%; in [10] it was 2.3%; in test [11] it was 2.19%; in test [12], 0.88%. In addition, the inhibition in test [13] was -0.15%; in test [14], 0.18%; in test [15] it was -0.57%; in test [16], 4.64%; in [17], 5.63%; in test [18], 1.37%. Moreover, the inhibition in [19] came to 8.51%; in test [20], 4.04%.

One may read the inhibition as the change of the read-out against control, counted positive when it falls.
